High-throughput results (PubChem BioAssay)
Most compounds without a hit are left out; they make up all but 2.4% or so of the library.
Prx2 Sm inh: Schistosoma mansoni Prx2 inhibition. S. mansoni Prx2 activity coupled to TGR/GSH (TGR is thioredoxin glutathione reductase), NADPH fluorescence loss, qHTS. Potency, µM. actives 0.07% (n = 65,000)
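Purified S. mansoni TGR and Prx2 in pH 7.4 phosphate buffer with EDTA and Tween-20 were preincubated with compounds for 15 min. Further NADPH/GSH was added, then a 2.5 mM H2O2 aliquot initiated turnover, followed kinetically by NADPH fluorescence.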
AmpC nodet inh: blocks E. coli AmpC beta-lactamase in absence of detergent; Potency, µM (top dose mostly 28.7 µM); AmpC nitrocefin hydrolysis, absorbance 480 nm, no detergent; actives 1.8% (n = 71,000); AID 585; P00811
Target sequence (P00811 whole entry, looked up): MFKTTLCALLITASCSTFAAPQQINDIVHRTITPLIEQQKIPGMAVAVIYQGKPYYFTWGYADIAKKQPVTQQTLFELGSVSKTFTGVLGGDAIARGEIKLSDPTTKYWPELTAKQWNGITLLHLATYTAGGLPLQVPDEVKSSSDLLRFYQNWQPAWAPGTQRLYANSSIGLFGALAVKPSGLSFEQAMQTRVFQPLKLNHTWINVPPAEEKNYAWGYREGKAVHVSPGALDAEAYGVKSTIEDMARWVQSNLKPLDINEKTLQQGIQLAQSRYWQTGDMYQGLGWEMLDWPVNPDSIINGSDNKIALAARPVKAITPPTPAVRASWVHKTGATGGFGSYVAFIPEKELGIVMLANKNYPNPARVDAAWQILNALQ
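AmpC, 20 mM phosphate pH 7.0; 15 min cpd preinc, RT; start with nitrocefin (800 uM stock); A480 kinetic read, 20 s intervals, 4 min. No-enzyme wells = negative control.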
AmpC inh det: inhibitors of E. coli AmpC beta-lactamase with detergent; P00811; Potency, µM (doses to about 28.7 µM); purified AmpC, nitrocefin hydrolysis with detergent; actives 0.09% (n = 71,000); active means well fitted curve in the direction sought with a large enough effect; inconclusive means small, poorly fitted or top-dose-only effect
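E. coli AmpC (5.3 nM) in 20 mM phosphate pH 7.0 with 0.01% Triton X-100, preincubated 15 min RT with compound; nitrocefin (2 uL of 800 uM stock) hydrolysis followed by 480 nm absorbance every 20 s over 4 min.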
LT uptake inh: anthrax lethal toxin internalization inhibition. Cells, anthrax lethal toxin internalization, FRET ratio (460/530). Potency, µM (series often up to 40 µM), actives largely listed as inhibitors. actives 0.67% (n = 70,000). AID 912; further: nearly all actives have a fitted effect of over 50% in size
Hits are given with their value; i = inactive; ? = inconclusive; nt = no result given; ! = not active in a repeat; [ ] = dose if it differs, or a comment. Unless noted, the call rests on the fitted dose curve.

SMILES | Prx2 Sm inh | AmpC nodet inh | AmpC inh det | LT uptake inh
CC#C[C@@]1(O)CC[C@@H]2[C@@H]3CCC4=CC(=O)CCC4=C3[C@@H](c3ccc(N(C)C)cc3)C[C@]21C | i | i | i | ?
CC1(C)S[C@@H]2[C@H](NC(=O)Cc3ccccc3)C(=O)N2[C@@H]1C(=O)O | i | i[5.75 µM] | i[5.75 µM] | i[8 µM]
COC(=O)c1ccccc1NC(=O)Nc1nnc(N2CCCCC2C)s1 (stereo not given) | i | 4µM[single pt active] | i | 1.3µM
CCNc1ncc2ncc(=O)n(Cc3ccc(F)cc3)c2n1 | i | i | i | i
CN(C)C(=O)c1ccc(-c2cc(N(C)Cc3ccco3)ncn2)cc1 | i | i | i | i
Cc1nc2ccccc2c2oc(C(=O)N3CCc4ccccc4C3)cc12 | i | i | i | 10µM
COc1cc(Cc2cnc(N)nc2N)cc(OC)c1OC | i | 6.31µM! | i | ?
O=C(c1ccc(-c2nnc(-c3ccccc3)o2)cc1)N1CCCCCC1 | i | i | i | i
C/C(=C\C(=O)c1ccncc1)Nc1ccccc1O | nt | i | i | 2.51µM
Cc1ccc2nc(SCC(=O)NCc3ccco3)c(C#N)cc2c1 | i | 16µM[single pt active] | i | i
O=C(NCc1ccc2c(c1)OCO2)C1CCC(CNc2c(N3CCCCC3)c(=O)c2=O)CC1 (stereo not given) | i | 4µM[single pt active] | i | ?
CCCN1CC[C@@H]2c3cc(O)ccc3CC[C@H]21 | i | i | i | i
C[C@H]1CC[C@]2(NC1)O[C@@H]1C[C@@H]3[C@@H]4CC=C5C[C@H](O)CC[C@@]5(C)[C@H]4CC[C@@]3(C)[C@H]1[C@@H]2C | i | i | i | i
CCc1ncc(C(O)c2cccc(OC)c2OC)n1C (stereo not given) | i | i | i | i
COc1ccc(C2CC(=O)N3CN(c4ccccc4F)CSC3=C2C#N)cc1OC (stereo not given) | i | i | i | i
CC1CN(C(=O)Nc2ccc3snnc3c2)c2ccccc21 (stereo not given) | i | 2µM | i | ?
N[C@@H](Cc1ccc(O)c(O)c1)C(=O)O | i | i | i | i[3.58 µM]
Cc1ccccc1-c1ccc2ncnc(-n3ccnc3)c2c1 | i | i | i | 5µM
Cc1ccc(S(=O)(=O)N[C@H]2COC(=O)[C@@H](C)COC(=O)C/C=C\[C@H]2C)cc1 | nt | nt | nt | i[8 µM]
Cc1csc2nc(CSc3nc4ccccc4o3)c(Br)n12 | i | i | i | 12.6µM
CCCN1C(=O)c2cc(C(=O)Nc3ccccc3CC)ccc2C1O (stereo not given) | i | 4µM[single pt active] | i | i
CCCCN(C)CCCNC(=O)CC1Oc2ccccc2NC1=O (stereo not given) | i | 4µM[single pt active] | i | i
C/C(=N/O)c1ccc2cc(Br)c3ccccc3c2c1 | i | i[5.75 µM] | i[5.75 µM] | ?
Cc1cccc(N2CSC3=C(C#N)C(c4ccc(C)o4)CC(=O)N3C2)c1 (stereo not given) | i | 15.8µM | i | nt
N#CC1=C2SCN(c3ccc(F)cc3)CN2C(=O)CC1c1cccc(F)c1 (stereo not given) | i | 4µM[single pt active] | i | i
SMILES | Prx2 Sm inh | AmpC nodet inh | AmpC inh det | LT uptake inh
CCNc1ncc2nc(-c3ccc(OC)cc3)c(=O)n(-c3ccc(OC)cc3)c2n1 | i | i | i | ?
CN(C)c1ccc(-c2ccc3ncnc(-n4ccnc4)c3c2)cc1 | i | i | i | 7.9µM
COC(=O)c1ccccc1NC(=O)N1c2ccccc2CC1C (stereo not given) | i | i | i | 15.8µM
O=C1CC(c2ccc(S(=O)(=O)NC3CC3)cc2)CN1 (stereo not given) | i | 4µM[single pt active] | i | i
O=C(CSc1nnc(CNc2ccc(Cl)cc2)o1)Nc1nc2ccccc2s1 | i | 4µM[single pt active] | i | i
COc1ccc(OC)c(C2CC(=O)N3CN(c4ccccc4)CSC3=C2C#N)c1 (stereo not given) | i | i | i | i
c1ccc(Nc2cc(-c3ccoc3)ncn2)cc1 | nt | i | i | i
CCOC(=O)c1c(NC(=O)CN2CCN(c3ccccn3)CC2)sc2c1CCCC2 | i | i | i | i
CCc1c2c(nc3ccc(OC)cc13)COC2 | i | i | i | i
c1ccc(CO[C@H]2NCCN2Cc2ccccc2)cc1 | i | i[5.75 µM] | i[5.75 µM] | i[8 µM]
CCSc1nc(-c2cccs2)nc2c1c(=O)n(C)c(=O)n2C | i | i | i | i
COc1cccc(-c2nc(NCc3cccnc3)c3ccccc3n2)c1 | i | ? | 13µM | i
CCOc1ccc(-n2c(CC)nc3ccccc3c2=O)cc1 | i | 3.16µM[single pt active] | i | i
Cc1cccc(CNc2cc(-c3c(C)noc3C)ncn2)c1 | i | i | i | i
CC(=O)OCC(=O)[C@@]1(O)CC[C@@H]2[C@@H]3CCC4=CC(=O)CC[C@@]4(C)[C@H]3C(=O)C[C@]21C | i | i | i | i
COc1ccc(NC(=O)CCCC2=NS(=O)(=O)c3ccccc3N2)cc1 | i | 4µM[single pt active] | i | i
CCN(CC)CCOc1c(Br)ccc2c1sc1nc3n(c(=O)c12)CCC3 | nt | i | i | 7.9µM
CCc1ccccc1N1CSC2=C(C#N)C(c3ccccc3F)CC(=O)N2C1 (stereo not given) | nt | 12.6µM[single pt active] | i | i
O=C1c2ccccc2-c2ccc(N=[N+]([O-])c3ccc4c(c3)C(=O)c3ccccc3-4)cc21 | i | i[5.75 µM] | i[5.75 µM] | i[8 µM]
C[C@@H](CSC(=N)N)C(N)=O | i | i[5.75 µM] | i[5.75 µM] | i[8 µM]
O=C(C1CCC(CNc2c(N3CCCCC3)c(=O)c2=O)CC1)N1CCN(c2ccccn2)CC1 (stereo not given) | i | 4µM[single pt active] | i | i
C[C@H](Oc1ccccc1)C(=O)N[C@@H]1C(=O)N2[C@@H]1SC(C)(C)[C@@H]2C(=O)O | i | 0.251µM | 0.631µM | i[3.58 µM]
COc1cc(NC(=O)c2ccc(Cl)cc2)c(OC)cc1NC(=O)CN1CCOCC1 | i | i | i | 13µM
Cc1c2oc3c(C)ccc(C(=O)N[C@@H]4C(=O)N[C@@H](C(C)C)C(=O)N5CCC[C@@H]5C(=O)N(C)CC(=O)N(C)[C@@H](C(C)C)C(=O)O[C@H]4C)c3nc-2c(C(=O)N[C@@H]2C(=O)N[C@@H](C(C)C)C(=O)N3CCC[C@@H]3C(=O)N(C)CC(=O)N(C)[C@@H](C(C)C)C(=O)O[C@H]2C)c(N)c1=O | i | i | i | ?
O=C(CC1Oc2ccccc2NC1=O)NCCCN1CCOCC1 (stereo not given) | i | i | i | i
SMILES | Prx2 Sm inh | AmpC nodet inh | AmpC inh det | LT uptake inh
O=C(CCc1ccccc1)N1CCN(CCO)CC1 | i | 4µM[single pt active] | i | i
COc1ccc(N2CSC3=C(C#N)C(c4cccc(OC)c4OC)CC(=O)N3C2)cc1 (stereo not given) | i | 3.98µM[single pt active] | i | i
C/C(=C\C(=O)c1ccc(C)cc1)Nc1cccc(O)c1 | nt | i | i | 10µM
COc1ccc(OC)c(C2=NOC(C(=O)Nc3cc(C)nn3-c3ccccc3)C2)c1 (stereo not given) | i | 3.98µM[single pt active] | i | i
Cc1ccc2cccc(OC(=O)N(C)c3ccccc3)c2n1 | nt | i | i | 16µM
Cc1ccc(C(=O)Cn2c3c(sc2=N)CCCC3)cc1 | i | i | i | 15.8µM
O=C1Nc2ccccc2OC1CC(=O)N1CCCC1 (stereo not given) | i | 4µM[single pt active] | i | i
O=C(c1cccc(F)c1)N1CCC2(CC1)CN(c1ccccc1)C2 | i | i | i | i
CO/N=C(/C(=O)N[C@@H]1C(=O)N2C(C(=O)O)=C(COC(N)=O)CS[C@H]12)c1ccco1 | nt | 0.01µM | 0.0251µM | i
